Reference: PubChem BioAssay (NCI)
Compounds without any hit were thinned out: in the full panel of roughly 83,000, 20% have a hit.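 48-hour exposure, single concentration, 96-well plates; percent growth endpoint where 0 means no net growth. Active: below 10.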 Values without a mark were called inactive. The source made the active and inactive calls.

Columns and labels:
Test in all cases: NCI-60 one-dose screen, 48 h (100 = growth as untreated, 0 = no growth, -100 = all killed)
Settings in all cases: 10 µM unless noted
HCT-15 colon = test system: HCT-15 colon
HT29 colon = test system: HT29 colon
SNB-75 CNS = test system: SNB-75 CNS
SNB-19 CNS = test system: SNB-19 CNS
U251 CNS = test system: U251 CNS
PC-3 prostate = test system: PC-3 prostate
SK-MEL-5 melanoma = test system: SK-MEL-5 melanoma
UACC-62 melanoma = test system: UACC-62 melanoma
LOX IMVI melanoma = test system: LOX IMVI melanoma
SK-MEL-28 melanoma = test system: SK-MEL-28 melanoma

Row | SMILES | growth (HCT-15 colon) | growth (HT29 colon) | growth (SNB-75 CNS) | growth (SNB-19 CNS) | growth (U251 CNS) | growth (PC-3 prostate) | growth (SK-MEL-5 melanoma) | growth (UACC-62 melanoma) | growth (LOX IMVI melanoma) | growth (SK-MEL-28 melanoma)
1 | O=C1Nc2ccccc2/C1=N/N=C/c1ccc(OC2OC(CO)C(O)C(O)C2O)cc1 (stereo not given) | 105% | 103% | 96.8% | 100% | 106% | 105% | 103% | 101% | 101% | 108%
2 | CCCCN1CCN(c2ccc3nc(-c4ccc5nc(-c6cc(OC)c(OC)c(OC)c6)[nH]c5c4)[nH]c3c2)CC1 | 99.2% | 56% | 38.7% | 71.9% | 56.3% | 57.4% | 44.8% | 39.5% | 40.7% | 66.3%
3 | CC(C)(C)Nc1c(-c2c3ccccc3cc3ccccc23)nc2ccccn12 | 79.7% | 55.3% | 64% | 74.1% | 68.2% | 37.9% | 84% | 50.6% | 85.9% | 82.2%
4 | CNC(=O)c1c(NC(=O)c2ccc(C(C)(C)C)cc2)sc2c1CCC(=O)C2 | -20.5% (active) | 3.63% (active) | -27.8% (active) | 17.7% | 4.12% (active) | -0.67% (active) | -83.1% (active) | 0.579% (active) | 8.5% (active) | 12.2%
5 | Cc1c2c(cn1Cc1ccccc1)CCc1cn(C)nc1-2 | 95.1% | 98% | 95.9% | 105% | 97.2% | 71.4% | 53.5% | 70.4% | 85.2% | 104%
6 | CCOC(=O)c1c2c(c(C)n1C)-c1nn(Cc3ccc(OC)cc3)cc1CC2 | 83.9% | 79.1% | 103% | 95.2% | 96.4% | 66.3% | 69.6% | 68.9% | 84.5% | 119%
7 | O=S(=O)(NCCNc1cc(-c2c(-c3cccc(O)c3)nc3sccn23)ccn1)c1ccc(Cl)cc1 | 53.2% | 65.7% | 8.44% (active) | 72.7% | 65.9% | 49.3% | 30.7% | 64.8% | 63.2% | 95.7%
8 | CCOC(=O)C(O)C(O)(c1ccccc1)c1ccccc1 (stereo not given) | 98% | 99.7% | 89.7% | 114% | 97.3% | 96.8% | 97.6% | 98.5% | 102% | 95.8%
9 | O=[N+]([O-])c1ccc(-c2cc3c(Nc4ccc(Sc5nc6ccccc6s5)c(Cl)c4)ncnc3s2)cc1 | 23.7% | 13.9% | 83.9% | 23.7% | 23% | 28.3% | 59.1% | 54.9% | 29.6% | 75.2%
10 | O=C(/C=C/C12c3ccccc3C(c3ccccc31)C1C(=O)N(c3ccc(Cl)cc3)C(=O)C12)c1ccccn1 (stereo not given) | -35% (active) | 1.52% (active) | -18.7% (active) | -71.9% (active) | -48.3% (active) | -19.8% (active) | -83.5% (active) | -44.6% (active) | -89.4% (active) | -12.4% (active)
11 | CCOC(=O)C(=CNc1ccccc1[N+](=O)[O-])C(=O)OCC | 108% | 92.6% | 97% | 91.2% | 92.6% | 95.7% | 86.4% | 84.4% | 99.9% | 102%
12 | COc1ccc(C2CC(c3cnccn3)=NN2)cc1OC (stereo not given) | 107% | 84.9% | 118% | 103% | 96.7% | 92% | 100% | 103% | 104% | 121%
13 | C[C@@H]1CC[C@@H]2[C@@H]1[C@H](OC(=O)/C=C/c1ccccc1)[C@]1(CCCOCCOCCOCCOC(=O)CCCC[C@@H]3SC[C@@H]4NC(=O)N[C@@H]43)C[C@@H](OC(=O)CO)[C@@]2(C)O1 | 106% | 98.1% | 88.8% | 106% | 105% | 97.7% | 105% | 102% | 106% | 108%
14 | O=C(Nc1ccc(N2CCCCC2)c(Cl)c1)c1ccc(Br)o1 | 61.1% | 73.7% | 60.7% | 78.3% | 68.5% | 58% | -96.8% (active) | -40.2% (active) | 2.04% (active) | 39.6%
15 | CN(CCC(=O)/C(=C\c1ccccc1)c1ccc(Cl)cc1)Cc1ccccc1 | 2.09% (active) | 9.63% (active) | 60.3% | 23% | -10.3% (active) | 45% | 58.7% | -36.6% (active) | -58.3% (active) | 9.17% (active)
16 | N=C(N)c1ccc(-c2ccc(-c3ccc(Cl)cc3Cl)o2)nc1 | 2.86% (active) | -23.8% (active) | -20% (active) | 48.6% | -37.3% (active) | 56.2% | 87% | 101% | -82.6% (active) | 80.9%
17 | Nc1ccc(-c2cc3c(Nc4ccc(OCc5cccc(F)c5)c(Cl)c4)ncnc3s2)cc1 | 32.9% | 84.5% | 87.2% | 77.3% | 57% | 29.6% | 57.7% | 55.7% | 24.5% | 39.3%
18 | COc1cc(-c2ccc(-c3ccc(C(=N)N)nc3)s2)cc(OC)c1OC | 21.4% | 14.2% | 68.5% | 65.2% | 28.9% | 54.7% | 37.6% | 59.5% | -14.3% (active) | 59.3%
19 | O=C(Nc1ccccn1)[C@H](O)[C@@H](O)C(=O)N1CCOCC1 | 107% | 104% | 121% | 102% | 96.1% | 94% | 99.3% | 108% | 104% | 114%
20 | CCCNCC(=O)Nc1ccc(C(=O)OC(C)(C)CC)cc1 | 106% | 79.4% | 104% | 99.7% | 100% | 75.8% | 98.2% | 96.3% | 100% | 112%
21 | Cl.Fc1c[c-]c(-c2ccccn2)c(F)c1.[Pt].c1ccc([PH+](C[PH+](c2ccccc2)c2ccccc2)c2ccccc2)cc1 | -80.1% (active) | -64.7% (active) | -95.5% (active) | -88.9% (active) | -77.1% (active) | -57.7% (active) | -98.2% (active) | -82.3% (active) | -88.9% (active) | -92.5% (active)
22 | COc1cc2c(cc1OC)-c1ccc3cc4c(cc3c1N(CCCN(C)C)C2)OCO4 | 52% | 11.5% | 44.1% | 25.3% | 18.2% | 23% | 43.9% | 44% | 19.5% | 58.8%
23 | NC(=S)c1csc(CCNC(=O)c2ccccc2)n1 | 100% | 107% | 97.7% | 107% | 97.6% | 96.6% | 115% | 105% | 110% | 108%
24 | COc1ccc2cc(-c3ccc(C(=O)NN)c(C)n3)ccc2c1 | 99% | 95% | 109% | 96.6% | 98.9% | 93.3% | 102% | 82.1% | 88.2% | 93.7%
25 | CC(C)OC(=O)OCOP(=O)(OCOC(=O)OC(C)C)C1CCCN(O)C1=O (stereo not given) | 33.4% | 5.87% (active) | 57.6% | 21.5% | 15.2% | 60.5% | 30.9% | 23.6% | 39% | 15.2%
26 | Nc1ccc(S(=O)(=O)Nc2ccsc2-c2nc(-c3ccccc3)no2)cc1 | 34.1% | 11.8% | 54.8% | 69.3% | 41.7% | 53.1% | 65.9% | 50.7% | 68% | 71.2%
27 | O=C1C2=C(CCN(Cc3ccccc3)C2)N2CCN=C2N1Cc1ccc(F)cc1F | 20.4% | 34% | 46.7% | 30.1% | 21.3% | 21.3% | 27.5% | 44.5% | 39.3% | 57.9%
